Data taken from PubChem BioAssay AID1259421 (Broad Institute, 2018).
Values joined by “and” are separate entries in the source; they are usually repeats but may differ in a detail not shown here. Identical values can stand only once. Among all 6,400 compounds or so, about 610 (9.5%) were called active. The sample holds actives, similar compounds and a random draw of the others, so the mix is not that of the screen. No stated cut-off is given here; in the data, active means activity change below about -70%; inconclusive means no clear call, values can overlap the other calls; inactive means above that. The source holds several records for some structures; these can differ, active in one and inactive in another.

Assay: Toxoplasma gondii ME49Luc growth in HeLa cells, luciferase, no IFN-y, primary screen (AID 1259421)
Settings: T. gondii ME49Luc in HeLa, 72 h, stronger effect = lower value, concentration not given here
With CC(=O)C(C#N)C(=O)Nc1cc(Br)ccc1Br (centres undefined) the activity change, negative = inhibition was -2.2% (inactive) and 12.8% (inactive). In the case of Cc1sc[n+](CC(=O)c2ccccc2)c1C, the activity change, negative = inhibition is reported as 60.9% (inactive). In the case of COc1ccc(CCN2CCN(CCCc3ccccc3)CC2)cc1OC, the activity change, negative = inhibition is reported as -27.2% (inactive). In the case of C=CCN1CCc2nc(N)sc2CC1, the activity change, negative = inhibition is reported as 0.82% (inactive). In the case of CSCC[C@H](NC(=O)[C@@H](N)Cc1c[nH]c2ccccc12)C(=O)N[C@@H](CC(=O)O)C(=O)N[C@@H](Cc1ccccc1)C(N)=O, the activity change, negative = inhibition is reported as 17% (inactive). With Cc1nc(C)c(-c2ccc(C3CCC(CC(=O)O)CC3)cc2)nc1C(N)=O (centres undefined) the activity change, negative = inhibition was 21.5% (inactive). For Cc1c(CN2CCN(C(=O)[C@H](C)O)CC2)sc2c(N3CCOCC3)nc(-c3cnc(N)nc3)nc12, the activity change, negative = inhibition was -21.6% (inactive). In the case of CCCCNCC1COc2ccccc2O1 (centres undefined), the activity change, negative = inhibition is reported as 0.699% (inactive). For CCCNC(C)C(=O)Nc1c(C)csc1C(=O)OC (centres undefined), the activity change, negative = inhibition was 20% (inactive). In the case of O=C(Nc1cc2cc[nH]c2cn1)c1ccccc1, the activity change, negative = inhibition is reported as -32.1% (inactive). For C[N+]1(C)C2CC[C@H]1CC(OC(=O)C(O)c1ccccc1)C2 (some centres undefined), the activity change, negative = inhibition was 10.1% (inactive). In the case of C=CC(=O)Nc1cccc(Sc2nc(Nc3ccc(N4CCN(C)CC4)cc3)ncc2Cl)c1, the activity change, negative = inhibition is reported as -58.5% (inactive). In the case of CCOc1ccc(-n2c([C@@H](C)N(Cc3cccnc3)C(=O)Cc3ccc(OC(F)(F)F)cc3)nc3ncccc3c2=O)cc1, the activity change, negative = inhibition is reported as -0.654% (inactive). For CC(=O)O[C@@]12CO[C@@H]1C[C@H](O)[C@@]1(C)C(=O)[C@H](O)C3=C(C)[C@@H](OC(=O)[C@H](O)[C@@H](NC(=O)OC(C)(C)C)c4ccccc4)C[C@@](O)([C@@H](OC(=O)c4ccccc4)[C@H]21)C3(C)C, the activity change, negative = inhibition was -73.3% (active) and -80.3% (active). With CCOCCn1c(N2CCCN(C)CC2)nc2ccccc21 the activity change, negative = inhibition was 16.4% (inactive). For CC[C@@H](C(=O)O)[C@@H]1O[C@@H]([C@@H](C)[C@H](O)[C@H](C)C(=O)[C@H](CC)[C@H]2O[C@]3(C=C[C@@H](O)[C@]4(CC[C@@](C)(C5CC[C@](O)(CC)[C@H](C)O5)O4)O3)[C@H](C)C[C@@H]2C)[C@@H](C)C[C@H]1C (some centres undefined), the activity change, negative = inhibition was -82.4% (active). With COc1cc2c(cc1OC)C(c1ccc(N)cc1)=NNC(=O)C2 the activity change, negative = inhibition was -18.7% (inactive) and 7.52% (inactive). In the case of CC(C)C1C2CCC(C2)C1N (centres undefined), the activity change, negative = inhibition is reported as -31.8% (inactive). In the case of N[C@@H](CSCC(=O)O)C(=O)O, the activity change, negative = inhibition is reported as 14.1% (inactive). For O=c1n(CC2CO2)c(=O)n(CC2CO2)c(=O)n1CC1CO1 (centres undefined), the activity change, negative = inhibition was 36.1% (inactive). For C[C@]12CC[C@H](O)CC1=CCC1C2CC[C@]2(C)C(n3cnc4ccccc43)=CCC12 (some centres undefined), the activity change, negative = inhibition was -67.5% (inactive). For CC(O)C1C(=O)N2C(C(=O)O)=C(C3CCCO3)SC12 (centres undefined), the activity change, negative = inhibition was 5.92% (inactive). With CC(C)(C)NC(=O)[C@@H]1CC2CCCCC2CN1C[C@@H](O)[C@H](Cc1ccccc1)NC(=O)[C@H](CC(N)=O)NC(=O)c1ccc2ccccc2n1 (some centres undefined) the activity change, negative = inhibition was 13.2% (inactive). In the case of O=C(/C=C\n1cnc(-c2cc(C(F)(F)F)cc(C(F)(F)F)c2)n1)NNc1cnccn1, the activity change, negative = inhibition is reported as -78.8% (active). In the case of C/C(=C(/CCOC(=O)C(C)C)SS/C(CCOC(=O)C(C)C)=C(\C)N(C=O)Cc1cnc(C)nc1N)N(C=O)Cc1cnc(C)nc1N, the activity change, negative = inhibition is reported as -5.95% (inactive). With Cn1cnc([N+](=O)[O-])c1Sc1ncnc2nc[nH]c12 the activity change, negative = inhibition was -68.2% (inactive) and -74.1% (active). In the case of NC(=O)c1ccc[n+]([C@@H]2O[C@H](COP(=O)(O)OP(=O)(O)OC[C@H]3O[C@@H](n4cnc5c(N)ncnc54)[C@H](O)[C@@H]3O)[C@@H](O)[C@H]2O)c1, the activity change, negative = inhibition is reported as -1.89% (inactive). For COCc1c(C(C)C)nc(C(C)C)c(/C=C/[C@@H](O)C[C@@H](O)CC(=O)O)c1-c1ccc(F)cc1, the activity change, negative = inhibition was -88.4% (active). For c1ccc2sc(SN3CCOCC3)nc2c1, the activity change, negative = inhibition was 17.7% (inactive). For CCCCN(CCCC)C(=O)CN1C[C@H](c2ccc3c(c2)OCO3)[C@@H](C(=O)O)[C@@H]1c1ccc(OC)cc1, the activity change, negative = inhibition was 2.8% (inactive). With NC(=O)c1ccc(-c2nc(-c3ccc4c(c3)OCO4)c(-c3ccccn3)[nH]2)cc1 the activity change, negative = inhibition was -37% (inactive). In the case of CC(C)(c1ccc(O)cc1)c1ccc(O)cc1, the activity change, negative = inhibition is reported as 6.99% (inactive). In the case of CCCCCCCCCCCCCCCC(=O)OC[C@H](NC(=O)C(Cl)Cl)[C@H](O)c1ccc([N+](=O)[O-])cc1, the activity change, negative = inhibition is reported as 7.24% (inactive) and 16.1% (inactive). For COc1ccnc(CS(=O)c2nc3ccc(OC(F)F)cc3[nH]2)c1OC (centres undefined), the activity change, negative = inhibition was 26.3% (inactive) and 7.86% (inactive). For Oc1ccc(-c2nc3cc(O)cc(Br)c3o2)cc1, the activity change, negative = inhibition was -55.9% (inactive). In the case of O=C(c1cncc(Br)c1)N1CCC(N2CCCC2)CC1, the activity change, negative = inhibition is reported as 15.9% (inactive). With Cn1c(=O)n(-c2ccc(C(C)(C)C#N)cc2)c2c3cc(-c4cnc5ccccc5c4)ccc3ncc21 the activity change, negative = inhibition was 13.4% (inactive). In the case of O=C(O)c1ccc(Nc2ncc3c(n2)-c2ccc(Cl)cc2C(c2c(F)cccc2F)=NC3)cc1, the activity change, negative = inhibition is reported as -36.4% (inactive). In the case of CC(C)CC(NC(=O)OCC1c2ccccc2-c2ccccc21)C(=O)O (centres undefined), the activity change, negative = inhibition is reported as -4.74% (inactive). In the case of COc1cc(C(=O)NC2CCCNC2)cc(OC)c1OC (centres undefined), the activity change, negative = inhibition is reported as 25.6% (inactive). For CN=C(NC#N)NCCSCc1csc(N=C(N)N)n1, the activity change, negative = inhibition was 21.3% (inactive) and 9.18% (inactive). In the case of Cc1ncc(-c2ccnc(Nc3ccc(S(C)(=O)=O)cc3)n2)n1C(C)C, the activity change, negative = inhibition is reported as -84.5% (active). In the case of CCOC(=O)c1cnc2oc3ccc(O)cc3c2c1-c1ccccc1, the activity change, negative = inhibition is reported as 6.27% (inactive). In the case of COc1cc2c(cc1OC)CC(=O)N(CCCN(C)C[C@@H]1Cc3cc(OC)c(OC)cc31)CC2, the activity change, negative = inhibition is reported as 13.9% (inactive). In the case of Nc1nc(-c2ccccc2)c(Br)c(=O)[nH]1, the activity change, negative = inhibition is reported as 3.15% (inactive). For NC(=O)/N=N/C(N)=O, the activity change, negative = inhibition was 7.42% (inactive). For CCC(=O)OCC(=O)C1(OC(=O)CC)[C@H](C)C[C@H]2C3[C@H](Cl)CC4=CC(=O)C=C[C@]4(C)[C@H]3[C@@H](O)C[C@@]21C (some centres undefined), the activity change, negative = inhibition was 11.6% (inactive). For CCCCCCCCCCCCCCCC[N+](C)(C)CCN(Cc1ccc(OC)cc1)c1ncccn1, the activity change, negative = inhibition was -80.9% (active). For COC(=O)C[C@H]1C(C)(C)C(=O)[C@@H]2CC3=C4CC(=O)O[C@@H](c5ccoc5)[C@]4(C)CCC3[C@@]1(C)C2=O (some centres undefined), the activity change, negative = inhibition was -15.9% (inactive). In the case of CC(C)(C)c1[nH]cnc1/C=c1\[nH]c(=O)/c(=C/c2ccccc2)[nH]c1=O, the activity change, negative = inhibition is reported as -85.5% (active). For CCNC(=O)[C@H]1O[C@@H](n2cnc3c(N)nc(NCCc4ccc(CCC(=O)O)cc4)nc32)[C@@H](O)[C@@H]1O, the activity change, negative = inhibition was 9.76% (inactive). In the case of CC[C@H]1CN2CCc3cc(OC)c(OC)cc3C2C[C@@H]1CC1NCCc2cc(OC)c(OC)cc21 (some centres undefined), the activity change, negative = inhibition is reported as -81.1% (active) and -96.6% (active). For CC1=C(CC(=O)O)c2cc(F)ccc2/C1=C\c1ccc(S(C)=O)cc1 (centres undefined), the activity change, negative = inhibition was 13.1% (inactive) and -5% (inactive). For COc1ccc(-c2cc(=O)c3c(O)cc(O[C@@H]4O[C@H](CO[C@H]5O[C@H](C)[C@@H](O)[C@H](O)[C@@H]5O)[C@@H](O)[C@H](O)[C@H]4O)cc3o2)cc1O, the activity change, negative = inhibition was 14.7% (inactive). In the case of CC12CCC3C(CCC4CC(O)CCC43C)C1CC=C2c1ccccc1 (centres undefined), the activity change, negative = inhibition is reported as 6.05% (inactive). For O=C(O)C1(Cc2cccc(Nc3nccs3)n2)CCC(Oc2cccc(Cl)c2F)CC1 (centres undefined), the activity change, negative = inhibition was -34% (inactive). For CCOC(=O)[C@H](CCc1ccccc1)N[C@@H](C)C(=O)N1C(=O)N(C)C[C@@H]1C(=O)O, the activity change, negative = inhibition was 6.47% (inactive). With CC[C@@H]1C(=O)N(C)c2cnc(Nc3ccc(C(=O)NC4CCC(N5CCN(CC6CC6)CC5)CC4)cc3OC)nc2N1C(C)C (some centres undefined) the activity change, negative = inhibition was -84.3% (active). In the case of COCC(=O)NC/C=C/c1ccc2ncnc(Nc3ccc(Oc4ccc(C)nc4)c(C)c3)c2c1, the activity change, negative = inhibition is reported as -85.5% (active). With CC1(C)CC(=O)C(C2C3=C(CC(C)(C)CC3=O)Oc3ccccc32)C(=O)C1 (centres undefined) the activity change, negative = inhibition was 4.42% (inactive) and -1.95% (inactive). For CC(C)(C(=O)O)c1ccc(C(=O)CCCN2CCC(OC(c3ccccc3)c3ccccc3)CC2)cc1, the activity change, negative = inhibition was 6.98% (inactive). With O=c1[nH]c(=O)n([C@H]2C[C@H](O)[C@@H](CO)O2)cc1F the activity change, negative = inhibition was -81.1% (active). In the case of CC(=O)OCC(=O)[C@@]1(O)CCC2C3CCC4=CC(=O)C=CC4(C)C3[C@@H](O)C[C@@]21C (some centres undefined), the activity change, negative = inhibition is reported as 1.73% (inactive). For CCOC(=O)C1=C(N)Oc2ccc(Br)cc2[C@H]1[C@H](C#N)C(=O)OCC, the activity change, negative = inhibition was -65.8% (inactive). In the case of Nc1ncnc2nc[nH]c12, the activity change, negative = inhibition is reported as 5.62% (inactive). In the case of O=[N+]([O-])c1cn2c(n1)OC[C@@H](OCc1ccc(OC(F)(F)F)cc1)C2, the activity change, negative = inhibition is reported as -78.6% (active). With COc1cc([C@@H]2[C@H]3CO[C@@]4(O)C(=O)[C@@H]2C=C([C@H]2Oc5cc(O)cc(O)c5C(=O)[C@@H]2O)[C@@H]34)ccc1O the activity change, negative = inhibition was -0.383% (inactive). With C=COCC(F)(F)F the activity change, negative = inhibition was 2.78% (inactive). With O=C1CCC(c2ccccc2)(C2CCN(Cc3ccc(I)cc3)CC2)C(=O)N1 (centres undefined) the activity change, negative = inhibition was 11.1% (inactive). For CC(C)[C@H](CO)Nc1nc(Nc2cccc(Cl)c2)c2ncn(C(C)C)c2n1, the activity change, negative = inhibition was -86% (active) and -72.5% (active). For CC(C)OC(=O)c1cn(Cc2c(F)cccc2F)c2sc(-c3ccc(NC(=O)C(C)C)cc3)c(CN(C)Cc3ccccc3)c2c1=O, the activity change, negative = inhibition was -80.6% (active). With NC1=N[C@@]2(c3cc(NC(=O)c4ccc(F)cn4)ccc3F)COC[C@@H]2CS1 the activity change, negative = inhibition was -4.81% (inactive). For COc1ccc(NC(=O)c2cc(OCCCN(C)C)nn2Cc2ccccc2)cc1, the activity change, negative = inhibition was 3.25% (inactive) and 7.86% (inactive). For C[N@+]12CCCC[C@@H]1CCC(=C(c1cccs1)c1cccs1)C2, the activity change, negative = inhibition was 13.6% (inactive).
